# Test results published in the supplement of paper PMC9694430.
# Key:
# Experiment in all cases: thermal shift delta Tm vs DMSO control; higher = stronger stabilization (binding)
# Settings in all cases: 12.5 µM; protein concentration 2 µM
# [1] = test system: LOC_OS01G57100-cb003
# Procedure, shortened: (§1)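 Compounds dissolved in DMSO were added to purified rice kinase domain constructs, which had been expressed in E. coli, for differential scanning fluorimetry. Each well held 19.5 μl of 2 μM kinase in 100 mM potassium phosphate pH 7.5, 150 mM NaCl, 10% glycerol and 5 × SYPRO Orange. Fluorescence was followed from 25°C to 95°C at a rate of 0.05°C/s. Shifts in Boltzmann-fitted melting temperature are triplicate means relative to DMSO-only protein.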
# [2] = test system: LOC_OS01G60330-cb001
# Procedure, shortened: as §1
# [3] = test system: LOC_OS01G60700-cb002
# Procedure, shortened: as §1
# [4] = test system: LOC_OS01G63280-cb003
# Procedure, shortened: as §1
# [5] = test system: LOC_OS01G67340-cb003
# Procedure, shortened: as §1
# [6] = test system: LOC_OS01G70970-cb002
# Procedure, shortened: as §1
# [7] = test system: LOC_OS02G07810-cb001
# Procedure, shortened: as §1
# [8] = test system: LOC_OS02G08530-cb003
# Procedure, shortened: as §1
# [9] = test system: LOC_OS02G14120-cb001
# Procedure, shortened: as §1
# [10] = test system: LOC_OS02G17970-cb001
# Procedure, shortened: as §1
SMILES,thermal shift delta Tm [1] [°C],thermal shift delta Tm [2] [°C],thermal shift delta Tm [3] [°C],thermal shift delta Tm [4] [°C],thermal shift delta Tm [5] [°C],thermal shift delta Tm [6] [°C],thermal shift delta Tm [7] [°C],thermal shift delta Tm [8] [°C],thermal shift delta Tm [9] [°C],thermal shift delta Tm [10] [°C]
Cn1ncc(Cl)c1-c1cc(C(=O)N[C@H](CN)Cc2ccc(F)c(F)c2)oc1Cl,1.78,0.8,1.33,0.28,0.45,0.03,0.82,0.49,0.41,1.67
O=C(Nc1nccs1)C(c1cc(F)ccc1O)N1Cc2ccccc2C1=O (stereo not given),0.29,1.19,0.64,-0.09,1.06,0.42,0.12,0.39,0.47,0.37
Cc1cc(Nc2cc(N3CCN(C)CC3)nc(/C=C/c3ccccc3)n2)n[nH]1,0.41,9.2,0.77,0.17,0.51,3.04,0.72,2.41,7.14,-0.1
COc1cc(N2CCC(N(C)C)CC2)ccc1Nc1ncc(Cl)c(Nc2ccccc2P(C)(C)=O)n1,4.55,0.43,0.89,0.32,1.45,4.81,0.65,5.8,10.2,0.5
Cc1cc(N2CCOCC2)cc2[nH]c(-c3c(NC[C@@H](O)c4cccc(Cl)c4)cc[nH]c3=O)nc12,1.15,6.82,-0.31,1.68,1.08,1.82,0.46,4.03,1.99,0.82
Cc1ccc(C(=O)Nc2ccc(Oc3cc4cnn(C)c4cc3-c3cn[nH]c3)c(F)c2)c(=O)n1-c1ccc(F)cc1,2.31,1.94,1.29,5.18,1.33,0.33,1.19,1.25,5.05,1.48
CCN(C)S(=O)(=O)Nc1ccc(F)c(C(=O)c2c[nH]c3ncc(-c4cnc(C5CC5)nc4)cc23)c1F,1.23,1.8,0.8,7.4,0.55,0.37,0.74,0.59,-0.46,0.71
CNC(=O)c1cc(Oc2ccc3nc(N[C@@H]4CCCC[C@H]4O)sc3c2)ccn1,1.55,0.59,1.46,0.76,1.16,0.25,0.97,0.76,-0.02,0.53
CC[C@@](C)(Nc1ccnc(-c2c[nH]c3ncccc23)n1)C(=O)NCC(F)(F)F [Decernotinib (VX-509)],2.18,0.73,0.67,0.95,0.62,0.36,0.36,0.65,5.49,0.86
CC(C)n1nc(-c2ccc3oc(N)nc3c2)c2c(N)ncnc21,0.15,0.88,0.9,0.99,0.39,0.54,0.31,1.77,1.77,1.04
